Pf growth 96h – P. falciparum growth inhibition at 96 hours; P. falciparum luciferase reporter growth, 96 h; Potency, µM (highest dose often 28.7 µM), inactives show at the highest dose activity change, negative = inhibition, actives largely listed as inhibitors; 320,000 tested, 6.9% active; note: % is set by controls: 0 for no effect and ±100 for the full control effect
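Erythrocytes infected with luciferase-expressing P. falciparum were dispensed at 2% hematocrit and 0.05% parasitemia (final), then incubated with compounds 96 hours at 37 C in 5% CO2. Luminescence after detection reagent addition reported growth.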
AMA1-RON2 inh – AMA1-RON2 (P. falciparum) interaction inhibition | AlphaScreen AMA1-biotinylated RON2 peptide binding | Potency, µM (highest dose often 58.2 µM), for the others: at the highest dose activity change, negative = inhibition, actives largely listed as inhibitors | 360,000 tested, 0.2% active;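 note: 0% = vehicle wells and -100% = peptide control; nearly all actives have a fitted effect of over 45% in size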
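AMA1 (3D7) with his tag at 25 nM final met compounds first, then biotinylated RON2 peptide at 25 nM; detection used donor plus acceptor beads, 10 µg/mL apiece, read by AlphaScreen after 30 min at room temperature.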
NS1 inh – influenza NS1 inhibition; Potency, µM (top dose mostly 46.1 µM), for the others: top-dose activity, positive = more growth; 270,000 tested, 0.4% active; AID 2326; calls by dose curve; note: actives are rising curves; nearly all actives have a fitted effect of over 50% in size
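S. cerevisiae expressing influenza A NS1, grown in glucose, washed, then diluted 1:100 into pH 6.0 -URA galactose medium with 23 nl compound. Growth recovery read as OD600; NS1-free strain serves as control.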
Pf growth 48h – P. falciparum growth inhibition at 48 hours (one generation) | 310,000 tested, 5.9% active | Potency, µM (doses to about 28.7 µM), without a hit: top-dose activity change, negative = inhibition, most hits filed as inhibitors | P. falciparum luciferase growth in erythrocytes, 48 h | AID 504832; note: % is set by controls: 0 for no effect and ±100 for the full control effect
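Firefly luciferase activity from engineered P. falciparum reports growth; inhibitors lower the luminescent signal. Cultures contained 2% hematocrit erythrocytes at 0.1% final parasitemia.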
Sm TGR block – inhibitors of Schistosoma mansoni thioredoxin glutathione reductase; Q962Y6; purified TGR, DTNB reduction, TNB absorbance 405 nm; Potency, µM (doses to about 114 µM), without a hit: at the highest dose activity change, negative = inhibition, most hits filed as inhibitors; 360,000 tested, 3% active; AID 485364; note: % is set by controls: 0 for no effect and ±100 for the full control effect; nearly all actives have a fitted effect of over 60% in size
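Kinetic colorimetric format: TGR-catalysed, NADPH-driven DTNB reduction monitored via TNB absorbance. Enzyme dispensed at 20 nM; compound exposure 15 min at room temperature before reaction start.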
An asterisk follows results filed as active; ? = inconclusive; nt = no result given; [ ] = dose if it differs, or a comment. Most compounds without a hit are left out; they make up all but 11% or so of the library. Unless noted, calls come from the whole dose curve; as a rule, active = well fitted curve in the direction sought with a large enough effect; inconclusive = small, poorly fitted or top-dose-only effect, or another doubt; inactive = no such curve, though single readings can be large; an effect the other way counts as inactive or inconclusive. Potency is the fitted concentration of half-maximal effect.

SMILES	Pf growth 96h	AMA1-RON2 inh	NS1 inh	Pf growth 48h	Sm TGR block
CCN(CC)CC(O)Cn1c2ccccc2c2ccccc21 (stereo not given)	nt	1%	-8%	?	-6%
NS(=O)(=O)c1ccc(NC(=O)CN2CCN(S(=O)(=O)c3cccs3)CC2)cc1	-10%	9%	nt	-18%	-12%
O=C(CCn1nc(-c2ccc(Cl)cc2)ccc1=O)NCc1cccnc1	4%	-10%	-3%	1.2µM*	-22%
CCCCn1c(C)cc2c(c1=O)[C@H]1O[C@](CCCCN3C(=O)c4ccccc4C3=O)(Cc3ccccc31)O2	?	nt	8%	?	-14%[22.9 µM]
Cc1nccn1Cc1ccc(Cl)nc1	?	-23%	nt	10µM*	-3%
CCc1ccc(C2N3CC4(C)CN2CC(c2ccccc2)(C3)C4=O)cc1 (stereo not given)	nt	nt	nt	nt	26%
CCOP(=O)(OCC)C(NS(=O)(=O)c1ccccc1)C(Cl)(Cl)Cl (stereo not given)	41%	5%	-3%	-11%	14µM*
CC1CCCN(C2=C(NS(=O)(=O)c3ccc(Cl)cc3)C(=O)c3ccccc3C2=O)C1 (stereo not given)	12µM*	?	6%	?	-25%
CC(OC(=O)CN1C(=O)c2ccccc2C1=O)C(=O)N(C)c1ccccc1 (stereo not given)	23%	9%	nt	-22%	5%
COc1ccc2c(c1)Cc1sc(NC(=O)c3cccs3)nc1-2	-10%	-2%	-8%[9.22 µM]	5.9µM*	1%
Oc1ccc(Cl)cc1-c1cc(C(F)(F)C(F)F)nc(-c2ccccc2)n1	nt	-1%	-1%	1.3µM*	-1%
Nc1ncnc2c1ncn2[C@@H]1O[C@H](COS(=O)(=O)O)[C@@H](O)[C@H]1O	?	-1%	nt	13µM*	-1%
Cc1cc(C)nc(N/N=C/c2ccccc2Cl)n1	96%	55%	1%	124%	9%
CC(C)COC(=O)CCNc1n[nH]c(=O)[nH]c1=O	9.3µM*	11%	19%	0%	3%
O=C(Cc1cc(=O)[nH]c(=O)[nH]1)N1CCN(CCO)CC1	30%	24%	4%	23%	32µM*
O=C(CN1CCN(C2CCCCC2)CC1)c1c[nH]c2ccccc12	?	-7%	9%	19%	-3%
CN(C)[C@@H]1C(=O)C(C(N)=O)=C(O)[C@]2(O)C(=O)C3=C(O)c4c(O)cccc4[C@](C)(O)[C@H]3C[C@@H]12	nt	nt	15%	nt	nt
O=C(NCC(c1ccco1)S(=O)(=O)c1ccc(Cl)cc1)c1ccccc1F (stereo not given)	nt	nt	nt	nt	2.5µM*
CCCOc1ccc(C(=O)CCC(=O)OCC(=O)Nc2cccc(S(N)(=O)=O)c2)cc1	42%	-14%	nt	64%	6%
O=[N+]([O-])c1ccccc1-c1cc(-c2ccccc2)cc(-c2ccccc2)[n+]1Cc1ccccc1Cl	?	-4%	nt	0.93µM*	-3%
O=c1[nH]c2ccc(NC(=S)Nc3ccc(Cl)cc3)cc2[nH]1	-7%	-8%	-6%	nt	-14%
Cc1cc(O)c(CN2CC=C(c3ccccc3)CC2)cc1C(C)C	0.26µM*	0%	-1%	0.29µM*	-8%
O=[N+]([O-])c1ccc(Cl)c(C2Nc3cccc4cccc(c34)N2)c1	?	-27%	-12%	?	-26%
CN1CCN(CCCNC(=O)C2CC(=O)N(C3CCCCC3)C2)CC1 (stereo not given)	0%	3%	-4%	15%	2%
CCOC(=O)c1c(NC(=O)Cc2ccccc2)sc2c1CC(C)(C)NC2(C)C	0.93µM*	-3%	15%	?	1%
SMILES	Pf growth 96h	AMA1-RON2 inh	NS1 inh	Pf growth 48h	Sm TGR block
Cc1ccc(S(=O)(=O)NCC(c2ccco2)N2CCc3ccccc32)cc1 (stereo not given)	?	-27%	nt	?	7%
Cc1ccc(O)c(-c2cc(C(F)(F)C(F)F)nc(-c3ccccc3)n2)c1	8.3µM*	-2%	?	?	8%
CCOc1cc(/C=N/Nc2nnc(C)n2N)ccc1OC(C)=O	?	33%	-38%	-3%	-5%
CCC(=O)N1CCc2cc(Br)cc(S(=O)(=O)N3CCC(C(=O)NC(C)C)CC3)c21	6%	-21%	-6%	6.6µM*	-6%
O=C(CNC(=O)c1cccnc1)N=Nc1c(O)[nH]c2c(Br)cc(Br)cc12	22%	13%	15%	-2%	2%
COc1ccc(-c2cc(C)no2)cc1S(=O)(=O)N1CCOc2ccc(Cl)cc21	10µM*	0%	15%	?	-2%
COC(=O)c1ccc(NC(=O)CCNS(=O)(=O)c2cccc3nsnc23)cc1	nt	nt	nt	nt	-5%
c1ccc(OCCSc2nc3ccccc3[nH]2)cc1	7.4µM*	0%	-18%	?	6%
CC(=O)NC(Cc1ccc(F)c(F)c1)C(=O)NC1CCN(S(=O)(=O)c2ccc(C)cc2)CC1 (stereo not given)	24%	9%	-7%	-17%	8%
O=S(=O)(c1ccc(-c2ccon2)s1)N1CCCC1	19%	-4%	2%	-7%	-2%
CCc1ccc(OC(=O)c2cncc(Br)c2)cc1	?	46%	-3%	9%	0%
Cc1ccccc1C1c2[nH]c3ccccc3c2C[C@H]2C(=O)N(c3ccccc3C(=O)NCCCN3CCOCC3)C(=O)N12 (stereo not given in full)	12µM*	-10%	-3%	?	-3%
CC(Sc1nc(-c2ccccc2)cc(C(F)(F)F)n1)C(=O)N1CCOCC1 (stereo not given)	1.7µM*	9%	13%	?	5%
CC(C)CS(=O)(=O)c1oc(-c2ccc(F)cc2)nc1S(=O)(=O)c1ccccc1	nt	nt	nt	nt	1.1µM*
CCCCn1c(N)c(N(CC(C)C)C(=O)CCCc2cccs2)c(=O)[nH]c1=O	?	-12%	?	-29%	11%
COC(=O)C1=NN(c2ccccc2OC)C2C(=O)N(c3ccccc3OC)C(=O)C12 (stereo not given)	18%	10%	-2%	-2%	-21%
CCOC(=O)C1CCCN(Cc2ccc(O)c(OC)c2)C1 (stereo not given)	-3%	-19%	-6%	9%	?
Cc1ccccc1C(=O)N1Cc2cnnn2-c2ccccc2C1C#N (stereo not given)	nt	0%	nt	nt	nt
CSc1ncccc1C(=O)NC(C)CCc1ccccc1 (stereo not given)	2%	15%	-6%	8%	0%
CC(=O)Oc1ccccc1C(=O)C=Cc1cccc([N+](=O)[O-])c1	nt	8%	nt	nt	nt
CC(=O)c1c(O)cc(C)n(Nc2nc(C)cc(C)n2)c1=O	?	17%	-83%	12µM*	6%
Cc1ccccc1/C=C/c1cc[n+](C)cc1	?	-3%	nt	5.2µM*	0%
COc1ccc(S(=O)(=O)N2CCOCC2)cc1C(=O)N1CCCCC1	?	-15%	14%	5%	0%

Source: PubChem (National Center for Advancing Translational Sciences (NCATS))
